# Compound activity from PubChem.
# Most compounds without a hit are left out; they make up all but 7.3% or so of the library.
# ELG1 genotoxic = qHTS screen for small molecules that induce genotoxicity in human embryonic kidney (HEK293T) cells expressing luciferase-tagged ELG1; HEK293T ELG1-luciferase reporter, luminescence, 16 h; Potency, µM (highest dose often 46 µM), for the others: at the top dose activity change, positive = activation, most hits filed as activators; actives 1.3% (n = 330,000); note: % of control where 0% means no effect; nearly all actives have a fitted effect of over 60% in size
#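 Cells (2,000/well) expressing the ELG1-luciferase fusion are dosed by pin tool and kept 16 hr at 37 °C, 5% CO2. Signal comes from ONE-Glo luciferase reagent after 30 min at room temperature.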
# NPC1 prom act = qHTS Assay for NPC1 Promoter Activators; Potency, µM (highest dose often 9.22 µM), inactives show at the highest dose activation, actives largely listed as activators; actives 2.4% (n = 320,000); Huh7 NPC1 promoter luciferase reporter, 24 h; note: % of control where 0% means no effect; nearly all actives have a fitted effect of over 60% in size
#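 Quantitative HTS used a cell-based reporter: Huh7 cells stably bearing the NPC1 promoter upstream of luciferase were treated with compounds for 24 h, and promoter activation was read as luminescence.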
# KinaseGlo FLuc = Counterscreen for Luciferase (Kinase-Glo TM) Inhibition; actives 0.28% (n = 200,000); Potency, µM (top dose mostly 38.3 µM), without a hit: at the highest dose activity change, negative = inhibition, hits mostly inhibitors; Luciferin 4-monooxygenase (Photuris pensylvanica), Q27757; Kinase-Glo luciferase, ATP luminescence, 8 min; AID 1379, 2008; note: % is set by controls: 0 for no effect and ±100 for the full control effect; nearly all actives have a fitted effect of over 60% in size
#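 Inhibition of Kinase-Glo luciferase light generation was assessed at 10 uM ATP in pH 7.2 imidazole buffer, with luminescence measured after eight minutes at ambient temperature.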
# Rab9 promoter act = qHTS Assay for Rab9 Promoter Activators; AID 485297, 2010; Potency, µM (titrated, usually from 9.22 µM), for inactives: at the highest dose activation, negative = inhibition, most hits filed as activators; Huh7 Rab9 promoter-luciferase reporter, luminescence, 24 h; actives 2.8% (n = 320,000); note: % of control where 0% means no effect; nearly all actives have a fitted effect of over 60% in size
#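 Quantitative HTS format; Huh7 Rab9-luciferase reporter cells (1500/well) receive compound 2 h post-plating, incubate 24 h at 37 °C, then get luciferase reagent for 10 min before luminescence reading.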
# SMN2 splice enh = qHTS Assay for Enhancers of SMN2 Splice Variant Expression. HEK293 SMN2-luciferase splicing reporter, luminescence, 30-36 h. AID 1458, 2008. Potency, µM (series often up to 46.1 µM), for inactives: at the highest dose activity change, positive = activation, actives largely listed as activators. actives 2.8% (n = 210,000); note: % of control where 0% means no effect; nearly all actives have a fitted effect of over 55% in size
#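 qHTS luciferase splicing reporter: luminescence rises when SMN2 exon 7 is included in transfected HEK293 cells. Compound exposure lasted 30-36 h at 37C, with 4.5 mM final sodium butyrate as control, followed by a ONE-Glo read.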
# FLuc counter = qHTS profiling assay for firefly luciferase inhibitor/activator using purifed enzyme and Km concentrations of substrates (counterscreen for miR-21 project). Luciferin 4-monooxygenase (Photinus pyralis), P08659. purified FLuc, Km substrates, luminescence inhibition. Potency, µM (doses to about 57.5 µM), for inactives: at the highest dose activity change, negative = inhibition, most hits filed as inhibitors. actives 6.9% (n = 360,000);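 note: plate controls were vehicle for no effect and reference inhibitor for full effect; nearly all actives have a fitted effect of over 55% in size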
# Target sequence (P08659 whole entry, looked up): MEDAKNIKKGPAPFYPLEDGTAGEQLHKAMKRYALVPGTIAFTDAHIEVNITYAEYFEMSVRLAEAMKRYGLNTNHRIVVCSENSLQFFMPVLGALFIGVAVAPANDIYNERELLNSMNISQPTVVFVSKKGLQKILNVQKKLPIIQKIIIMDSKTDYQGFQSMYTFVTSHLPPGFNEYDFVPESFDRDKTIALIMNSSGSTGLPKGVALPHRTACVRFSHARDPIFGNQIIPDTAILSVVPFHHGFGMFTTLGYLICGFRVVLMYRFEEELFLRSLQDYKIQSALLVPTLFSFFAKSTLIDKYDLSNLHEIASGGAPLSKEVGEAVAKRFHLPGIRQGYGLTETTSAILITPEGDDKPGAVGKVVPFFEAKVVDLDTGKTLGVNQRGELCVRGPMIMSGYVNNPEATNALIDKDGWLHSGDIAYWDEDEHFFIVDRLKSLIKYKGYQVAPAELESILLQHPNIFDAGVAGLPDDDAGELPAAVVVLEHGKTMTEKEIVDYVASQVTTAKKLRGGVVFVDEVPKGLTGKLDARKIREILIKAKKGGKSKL
#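 Purified P. pyralis luciferase (10nM final) with 10uM D-luciferin and 10uM ATP (Km levels) in 50mM Tris acetate pH 7.5, 10mM Mg acetate, 0.01% Tween-20, 0.05% BSA; qHTS 6-point titration, ~60 µM downward; luminescence read.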
# An asterisk follows results filed as active; ? = inconclusive; / = no result shown; [ ] = remark or other dose. Calls come from the whole dose curve; as a rule, active = well fitted curve in the direction sought with a large enough effect; inconclusive = small, poorly fitted or top-dose-only effect, or another doubt; inactive = no such curve, though single readings can be large; an effect the other way counts as inactive or inconclusive. Potency is the fitted concentration of half-maximal effect.
SMILES,ELG1 genotoxic,NPC1 prom act,KinaseGlo FLuc,Rab9 promoter act,SMN2 splice enh,FLuc counter
O=C1/C(=C\c2ccc3c(c2)OCO3)CCC/C1=C/c1ccc2c(c1)OCO2,1%,-3%,-4%,0%,-11%,?
CCOc1ccc(NCC(=O)Nc2ccc(C)cc2C)cc1,-3%,-5%,-3%,-4%,-9%,0%[2.3 µM]
NC(C(=O)O)c1cccc(O)c1 (stereo not drawn),/,/,/,/,-10%,/
CCc1ccc2c(c1)C(=O)c1ccccc1C2=O,?,?,-7%,?,16µM*,6µM*
CC(C)(C)c1ccccc1NC(=O)C1=COCCO1,6%,-1%,/,2%,/,2%
CC1=C(C(=O)Nc2ccccc2)C(c2cccn2C)n2ncnc2N1 (stereo not drawn),/,/,/,/,/,-2%
CC(NC(=O)c1ccc(N2CCCC2=O)cc1)c1ccccc1 (stereo not drawn),6%,0%,-2%,15%,-16%,-8%
O=C1NC(=S)S/C1=C\c1coc2ccccc2c1=O,8%,5%,-2%,?,2%,19µM*
Cc1ccc(/C=N/NC(=O)c2n[nH]c3c2CCCC3)cc1,6.5µM*,?,/,-6%,/,2.4µM*
O=C(O)c1ccccc1CSc1nc2ccccc2[nH]1,?,?,/,?,/,11µM*
CC(C)(C)c1cc(NCc2ccccn2)n2ncc(-c3ccccc3)c2n1,-2%,23%,/,17%,/,17µM*
Cc1ccc(C)c(N(C)C(=O)c2cc3c(s2)-c2ccccc2OC3)c1,/,/,/,/,-2%,-19%
CC(=O)C(Cc1ccc(Cl)nc1)Cc1ccc(Cl)nc1,0%,-1%,4%,-3%,/,2%
Cc1cc(C(=O)N/N=C/C(Cl)=C/c2ccccc2)c(C)o1,1%,20%,/,24%,/,9.5µM*
CCCCC/C=C\C[C@@H](O)/C=C/C=C\CCC(=O)O,/,/,0%,/,-1%,/
COC(=O)C1(C)C=C(Nc2ccc(OC)cc2)C(=O)N1c1ccc(OC)cc1 (stereo not drawn),/,/,-1%,/,10%,/
COc1cccc(C(=O)Nc2ccc(-c3nnc(-c4ccco4)o3)cc2)c1,16%,-4%,-12%,28%,-25%,0%
CNC(=O)Nc1cccc2cccnc12,-1%,-2%,/,-5%,/,5%
CCOC(=O)c1ccc(NC(=O)C(C)N(c2ccc(OCC)cc2)S(C)(=O)=O)cc1 (stereo not drawn),/,/,/,/,6%,4%
Cc1nc(N)sc1C(=O)N/N=C/c1c[nH]c2ccccc12,8.2µM*,25%,-6%,0%,15%,19µM*
COc1cccc(C(=O)Nc2cc(C(=O)NCCc3ccccc3)ccc2Cl)c1,?,9%,-5%,13%,11µM*,-18%
Cc1ccc(NC(=O)c2cccc(C(=O)Nc3ccc(C)cc3C(=O)O)c2)c(C(=O)O)c1,-11%,-1%,/,-4%[1.84 µM],/,27µM*
O=C(Nc1ccccc1C(=O)O)c1ccccc1,17%,2%,-1%,-3%,12%,?
Cc1ccc(NC(=O)CN2C(=O)CSc3ccc(S(=O)(=O)N(C)C)cc32)c(C)c1,/,/,/,/,/,-8%
CN(C)/C=N/c1ncc(C(=O)c2ccc(Cl)cc2)s1,16µM*,28%,1%,6%,10%,?
SMILES,ELG1 genotoxic,NPC1 prom act,KinaseGlo FLuc,Rab9 promoter act,SMN2 splice enh,FLuc counter
O=C(NCC1CCCO1)c1ccc2[nH]c3c(c2c1)CCCC3 (stereo not drawn),12%,5%,/,26%,/,21µM*
O=C(/C=C/c1cn(-c2ccccc2)nc1-c1cccnc1)c1ccco1,-14%,-5%,1%,-8%,-37%,9.5µM*
COC(=O)c1sc(NC(=O)COc2ccccc2)nc1C,18µM*,?,1%,?,8%,17µM*
O=C(Cn1cc(SCc2c(F)cccc2Cl)c2ccccc21)N1CCCC1,/,/,/,/,/,17µM*
O=C(Nc1nnc(S(=O)(=O)N2CCCC2)s1)c1ccccc1Cl,-1%,-1%,/,1%,/,4.8µM*
Cc1ccc(N=Nc2c(=O)[nH]n3c(=O)cc(C)[nH]c23)cc1,?,6%,?,7%,-37%,15µM*
COc1ccc(CNC(=O)c2ccc(CNS(=O)(=O)c3ccc(F)cc3)cc2)cc1,/,/,/,/,/,0%
CCN1CCN(c2cc(C)c3cc(NC(=O)c4ccc(C)c(C)c4)ccc3n2)CC1,10%,21%,/,7%[1.84 µM],/,21µM*
O=C(OCC(=O)N1CCN(C(=O)c2ccco2)CC1)c1ccccc1C(=O)c1ccccc1,-2%,-2%,-1%,-4%,-8%,0%
CN(C)c1ccc(NC(=O)c2cccc(N3C(=O)C4C5C=CC(C5)C4C3=O)c2)cc1 (stereo not drawn),?,1.8µM*,5%,3.2µM*,-22%,11µM*
COc1ccc(N2C(=O)CSC23CCCCC3)cc1,1%,-4%,1%,13%,-3%,-2%
Cc1cc(C(=O)N/N=C/c2ccccc2Br)no1,4%,20%,-3%,26%,2%,21µM*
CCN(CC)S(=O)(=O)c1ccc(NC(=O)c2c(C)oc3ncnc(N4CCOCC4)c23)cc1,/,/,/,/,/,-1%
CCOc1ccc(/C=N/NC(=O)Cc2cccs2)cc1,?,?,/,?,/,17µM*
CCc1ccccc1NC(=O)N1CC(C)Sc2ccccc21 (stereo not drawn),/,/,/,/,/,-16%
Cc1ccc(NC(=O)C(=S)NCc2ccco2)cc1,?,?,0%,2.8µM*,17%,6µM*
CCC(C)(C)C1CCC(=NNc2nc3ccccc3[nH]2)CC1 (stereo not drawn),2%,6%,1%,7%,1%,12µM*
COC(=O)C1=C(C(=O)OC)[C@@H]2N(C)c3ccccc3[C@@]23C[C@@H](C(=O)OC)N(S(=O)(=O)c2ccc(C#N)cc2)C3=N1,/,/,-7%[7.66 µM],/,-2%[9.22 µM],/
CC1CCCCN1CCCNC(=O)c1sc2ncccc2c1-n1cccc1 (stereo not drawn),/,/,/,/,/,-2%
CCOc1ccc2nc(SCC(=O)c3cccs3)sc2c1,15µM*,2.5µM*,-1%,2.8µM*,?,2.7µM*
COc1ccc(-c2cc(C(=O)N(C)CC(=O)Nc3cccc(F)c3)c3ccccc3n2)cc1,-12%,-1%,/,-4%,/,19µM*
O=C(Nc1nc(-c2ccco2)c(-c2ccco2)s1)c1cnccn1,-6%,-11%,/,-1%,/,-4%
CCCCc1nc2c(c3c1C[C@H](C)OC3)CN(S(=O)(=O)c1ccc(NC(C)=O)cc1)CC2,/,/,-8%[7.66 µM],/,-6%[9.22 µM],/
COc1ccc(N=C2C(=O)Nc3ccccc32)cc1,8%,1%,-1%,1%,-4%,-19%
